Only a selection was taken, and hits are over-represented in it overall.
PI5P4Ka inh: qHTS for Inhibitors of phosphatidylinositol 5-phosphate 4-kinase (PI5P4K) | Phosphatidylinositol 5-phosphate 4-kinase type-2 alpha (Homo sapiens), P48426 | 1.2% of 330,000 active | PI5P4Kalpha enzyme, ADP-Glo luminescence, 60 min; hits give low values | max response, %; active = max response of -50% or lower; inconclusive = between -30% and -50%; inactive = -30% or higher; also: value at the top dose of about 77 µM
Target sequence (P48426 whole entry, looked up): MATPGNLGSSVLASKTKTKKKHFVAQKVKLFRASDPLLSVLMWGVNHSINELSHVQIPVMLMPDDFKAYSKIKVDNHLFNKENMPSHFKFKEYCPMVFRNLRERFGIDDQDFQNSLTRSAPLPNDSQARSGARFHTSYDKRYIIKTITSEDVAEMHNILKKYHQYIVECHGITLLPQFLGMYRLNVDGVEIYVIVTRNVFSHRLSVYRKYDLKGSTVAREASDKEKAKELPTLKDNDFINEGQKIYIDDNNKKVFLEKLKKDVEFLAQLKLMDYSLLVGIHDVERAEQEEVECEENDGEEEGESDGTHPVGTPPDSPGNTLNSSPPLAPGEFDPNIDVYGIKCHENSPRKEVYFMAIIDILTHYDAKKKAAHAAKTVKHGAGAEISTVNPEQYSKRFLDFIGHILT
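Quantitative HTS of the MLSMR library against PI5P4Kalpha with substrate. ATP added last at 5 microM final; room temperature, 60 minutes. Remaining ATP depleted, ADP converted and read as luminescence.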
PI4K2A inh: qHTS for small molecular inhibitors of PI4K2A | purified PI4K2A, ADP-Glo luminescence, 1 h; hits give low values | 0.13% of 420,000 active | activity change, negative = inhibition, % at 76.9 µM | Phosphatidylinositol 4-kinase type 2-alpha (Homo sapiens), Q9BTU6; in the data active = activity change below about -50%; inconclusive = mostly about -30% to -49%;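 also: -100% = wells without enzyme as full effect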
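In this quantitative HTS, ADP production by PI4K2A was quantified luminescently after 1 h at ambient temperature; 100 microM adenosine served as plate-quality control.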
Tb PFK inh: qHTS Assay to Find Inhibitors of T. brucei phosphofructokinase; Potency, µM (top dose mostly 57.5 µM), for inactives: top-dose activity, negative = inhibition, hits mostly inhibitors; 0.17% of 330,000 active; AID 485367, 2010; ATP-dependent 6-phosphofructokinase (Trypanosoma brucei brucei), O15648; T. brucei PFK, ADP-Glo luminescence;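 also: potency is read from the fitted curve at half-maximal effect; 0% = uninhibited 1x PFK enzyme wells and -100% = no-enzyme wells; nearly all actives have a fitted effect of over 60% in size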
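Compounds were pin-transferred as a titration series up to 57 uM into substrate buffer (0.5 mM F6P, 0.1 mM ATP, pH 8.0), then 1.25 nM PFK was added and reactions ran 45 min before ADP-Glo detection.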
PGK inhibitor: qHTS Assay to Find Inhibitors of Phosphoglycerate Kinase; Phosphoglycerate kinase, glycosomal (Trypanosoma brucei brucei), P07378; PGK/GAPDH coupled, Kinase-Glo luminescence, 60 min; Potency, µM (series often up to 57.5 µM), for the others: at the highest dose activity change, negative = inhibition, actives largely listed as inhibitors; 0.043% of 380,000 active; AID 602233, 2012; also: potency is read from the fitted curve at half-maximal effect; nearly all actives have a fitted effect of over 60% in size
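Recombinant glycosomal PGK reaction used 1,3-bisphosphoglycerate generated in-well by GAPDH (100nM final) in 100mM TEA pH 7.6, 5mM MgCl2, 0.01% Tween-20. After 60 minutes at room temperature, ATP was read by Kinase-Glo Plus luminescence end-point.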
Pin1 inh: qHTS Assay to Find Inhibitors of Pin1 | Peptidyl-prolyl cis-trans isomerase NIMA-interacting 1 (Homo sapiens), Q13526 | Pin1 FP peptide displacement, HiFluor488, 10 min | Potency, µM (highest dose often 115 µM), for inactives: at the highest dose activity, negative = inhibition, most hits filed as inhibitors | 0.009% of 390,000 active; active = well fitted inhibition curve with a large enough effect in the polarisation, with a control signal flat, not every such curve was filed as active; inconclusive = small, poorly fitted or top-dose-only effect, or effect the other way, or a change in a side signal; inactive = no such curve, though single readings can be large or run the other way; the % refers to the polarisation; also: potency is read from the fitted curve at half-maximal effect
Target sequence (Q13526 whole entry, looked up): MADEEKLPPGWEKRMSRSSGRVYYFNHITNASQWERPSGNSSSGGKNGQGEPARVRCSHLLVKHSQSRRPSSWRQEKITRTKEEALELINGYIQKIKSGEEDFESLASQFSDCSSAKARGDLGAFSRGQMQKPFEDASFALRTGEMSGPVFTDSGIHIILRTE
Starred values were filed as active, the others as inactive; i = inactive; ? = inconclusive; nt = no result shown; [ ] = remark or other dose. Unless noted, calls follow the shape of the dose curve; as a rule, active = well fitted curve in the direction sought with a large enough effect; inconclusive = small, poorly fitted or top-dose-only effect, or another doubt; inactive = no such curve, though single readings can be large; an effect the other way counts as inactive or inconclusive. Unless noted, % is scaled to controls: 0 for no effect and ±100 for the full control effect.

SMILES	PI5P4Ka inh	PI4K2A inh	Tb PFK inh	PGK inhibitor	Pin1 inh
O=C1C(=Cc2cccc(O)c2O)SC(=S)N1CCCN1CCOCC1	-71*	-22	nt	-10%	nt
Oc1ccc(N=Cc2ccc(O)c(O)c2)cc1	-79*	-28	-11%	-6%	?
Nc1ccc2c(c1)C(=O)C(=O)c1ccccc1-2	-27	?	-20%	?	?
COc1ccc(/C=C/C(=O)c2ccc([N+](=O)[O-])o2)cc1OC	-2	-9	2%	-9%	-3%
COc1cccc(-c2cnc3c(NC=O)cc(-c4cccc(C(=O)N(C)C)c4)cn23)c1	?	-2	nt	nt	nt
COc1ccc2c(CC(=O)O)cc(=O)oc2c1	-4	-4	-4%	-8%	-1%
COc1ccc(C=C2SC(=S)NC2=O)c(OC)c1OC	-64*	-5	nt	-6%	-2%
COC(=O)CCCC1=CC2=CC(=O)C(C)(OC(=O)C3CCCC3)C(=O)C2=CO1 (stereo unspecified)	?	-23	4%	-13%	?
Nc1cc2sc(-c3ccc(C(=O)O)cc3)nc2cc1Cl	?	-76*	7%	?	3%
CCOC(=O)c1c(-c2ccc(Br)cc2)csc1NC(=O)c1ccccc1F	nt	-11	nt	-3%	0%
COC(=O)c1ccc(Cn2c(O)c(N=NC(N)=S)c3ccccc32)o1	-57*	-3	-29%	-10%	?
COc1cc(C=C2C(=O)C=CC2=O)ccc1O	-104*	-56*	nt	nt	nt
CCCCCCCCN1C(=O)[C@H](CC(=O)NCc2ccc(C)o2)C[C@@]2(C(=O)OCC)CCC=C12	-61*	-6	nt	nt	nt
Cc1[nH][nH]c(=O)c1C(c1ccc(O)c([N+](=O)[O-])c1)c1c(C)[nH][nH]c1=O	-11	0	9%	-7%	-8%
C/C(=N/NC(=O)c1cc2ccccc2cc1O)c1ccco1	-65*	-11	8%	-5%	64%
COc1ccc(CNCCS(=O)(=O)NN2CCOCC2)cc1	-63*	-1	0%	-6%	-2%
CCCNc1ncc2c(=O)[nH][nH]c(=O)c2n1	-55*	4	nt	1%	?
CN(Cc1ccco1)C(=O)C1CCC(=O)N1Cc1ccc(F)cc1 (stereo unspecified)	-8	-1	0%	2%	2%
Nc1c(N)c2ccccc2oc1=O	nt	0	-30%	-3%	-14%
N#C/C(=C(/O)CSc1nnc(Cc2cccs2)n1C1CCCCC1)c1nc2ccccc2[nH]1	-64*	-6	-7%	-7%	27%
CC(=O)c1ccc(-c2cnc3c(NC=O)cc(-c4cnn(C)c4)cn23)cc1	-57*	-26	nt	nt	nt
CCC(=O)Nc1nnc(SCCN2CCOCC2)s1	0	0	5%	6%	5%
COc1cc(/C=N/N2C(=O)CSC2=S)ccc1O	-51*	-10	2%	2%	?
O=S(=O)(c1ccc(-c2n[nH]c(=S)o2)cc1)N1CCCC1	-83*	1	-1%	-12%	-6%
CCOC(=O)c1sc2ccccc2c1S(=O)(=O)Nc1cc(OC)ccc1OC	nt	1	nt	-4%	-2%
SMILES	PI5P4Ka inh	PI4K2A inh	Tb PFK inh	PGK inhibitor	Pin1 inh
Cc1ccc(S(=O)(=O)NN2C(=O)/C(=C/c3cccs3)SC2=S)cc1	-59*	-1	2%	-2%	-1%
CC[C@]12c3[nH]c4cc(CCC(=O)N(C)C)ccc4c3CCN1C(=O)[C@@H](CC(=O)NCCN1CCOCC1)C[C@@H]2C(=O)N1CCN(C(=O)c2ccco2)CC1	-4	1	1%	-1%	-1%
CCOC(=O)C1CCN(c2ccc(Cl)nn2)CC1	2	3	2%	0%	-6%
O=C(O)[C@H](Cc1ccccc1)NC(=O)N1CCC(Cc2ccccc2)CC1	-4	5	-1%	-6%	1%
CNC(=O)c1c(NC(=O)CCS(=O)(=O)c2ccc(Cl)cc2)sc2c1CCN(C(=O)OC)C2	-5	-3	-3%	i	7%
O=C(O)COc1ccc2nsnc2c1Cl	-11	2	1%	i	-7%
CCOc1ccc(-c2ccc(SCC(=O)Nc3nnc(CC)s3)nn2)cc1	-5	-2	0%	1%	0%
CCc1nnc(NC(=O)c2cc(-c3ccccn3)nc3ccccc23)s1	2	-1	1%	6%	2%
Nc1c(C(=O)OCC(=O)Nc2cccc([N+](=O)[O-])c2)[nH]c(=O)[nH]c1=O	?	-9	?	18µM*	?
COC(=O)c1ccccc1NS(=O)(=O)c1ccc(O)c(C(=O)O)c1	nt	-3	38µM*	9%[11.5 µM]	9%
CCOc1ccc(S(=O)(=O)N(CC(=O)N/N=C/c2ccc(-c3ccc([N+](=O)[O-])cc3)o2)c2ccccc2)cc1	-67*	?	0%	-2%	48%
Cc1nc(C2COc3ccccc3O2)sc1C(=O)O (stereo unspecified)	-1	-63*	0%	-23%	-3%
C/C=C\C=C\C(=O)Nc1cccc(C2=NOC3(C2)C[C@H](C(N)=O)N(C(=O)c2ccccc2C(=O)c2ccccc2)C3)c1 (stereo partly specified)	-52*	-7	-16%	-8%	42%
C/C(=N\NC(=O)c1cc2ccccc2cc1O)c1cccs1	-15	-2	26%	-15%	3%
COCCCNC(=O)c1ccccc1N(Cc1ccccc1)S(=O)(=O)c1ccccc1	2	1	-3%	-4%	-6%
